21 compounds from PubChem BioAssay can be followed below.

The nature of assay [1]: reduced viability of SK-BR-3 breast cancer cells – cell-based, 24 h, human, pilot screen (AID 572;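 active = viability at or below 10% of carrier control in both of two separate runs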;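 note: compound exposure lasted between 18 and 24 h rather than exactly 24 h; 100% = carrier-treated control wells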). The following applies: SK-BR-3 viability, CellTiter-Glo luminescence, at 10 µM, stronger effect = lower value.
Assay [2] in a line: MRP1 drug-resistance reversers in H69AR cells – cell-based, doxorubicin co-treatment, pilot screen (AID 601). The following applies: CellTiter-Glo, 72 h, at 10 µM; for differential viability (reversal): stronger effect = higher value.
Assay [3] can be described thus: yeast transport mutant growth inhibition pilot in 384-well plates, post-Golgi transport modulator project (AID 636; in the data active = inhibition above about 31%). The following applies: absorbance 615 nm, about 18 h, stronger effect = higher value.
A short description of assay [4]: growth suppression of yeast trafficking mutant, preliminary HTS, modulators of trafficking downstream of Golgi apparatus project, 1536-format plate, OD 615 nm (AID 637; in the data active = inhibition above about 30%). The following applies: yeast transport mutant growth, absorbance 615 nm, 18 h; stronger effect = higher value.
Assay [5] is described as follows: HUVEC growth inhibition – cell-based, human, primary screen (AID 575;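 active = viability at or below 30% in both replicate assays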;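 note: 100% = median of untreated cell wells with 0.1% DMSO on each plate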). The following applies: HUVEC proliferation, CellTiter-Glo luminescence, 72 h; at 10 µM; stronger effect = lower value.
Assay [6] is described as follows: H69AR cell proliferation blockers – human, duplicate replicates, primary screen (AID 580;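 active = viability at or under a set limit in both replicates, limit being median viability minus 3 SD, cut at about 48% in these data, passing the limit was not always enough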;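 note: 100% = mean luminescence of untreated wells and 0% = no signal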). The following applies: H69AR lung tumor cells viability, ATP luminescence, 72 h; at 10 µM; stronger effect = lower value.
[7] abbreviates: H69AR cells + 2 uM doxorubicin, measured here: viability with 2 uM doxorubicin, stronger effect = lower value.
The mark [8] stands for this setting: H69AR cells, compound alone cytotoxicity.

Activity calls are given as the source filed them.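 Rule for the calls, unless noted: active = viability loss from added drug above about 55%, and viability with drug at most 40%, in both replicates (limit read from the data, passing the limit was not always enough); inconclusive = both conditions met in only one replicate; inactive = neither replicate meets both conditions.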

For `COc1cc2nc(N3CCN(C(=O)c4ccco4)CC3)nc(N)c2cc1OC`, the viability in assay [1] is 53% (inactive); in assay [2] (setting [7]), 28.9%; in assay [2] (setting [8]), 15.4%. In assay [2] (H69AR cells + 2 uM doxorubicin), the differential viability (reversal) is -13.4% (inactive). Moreover, the results for the inhibition in assay [3] and in assay [4] were 2.47% (inactive) and -0.17% (inactive), respectively.

For `CC(=O)NC(Cc1ccc(C)cc1)C(=O)NC1CCN(C(=O)c2cnccn2)CC1` (stereo unspecified), the viability in assay [5] is 110% (inactive); in assay [6] it was 93.3% (inactive); in assay [2] (setting [7]) it was 91.1%; in assay [2] (setting [8]), 93.3%. Besides, in assay [2] (H69AR cells + 2 uM doxorubicin), the differential viability (reversal) was 2.21% (inactive). In addition, the inhibition in assay [3] is -2.93% (inactive); in assay [4], 2.22% (inactive).

For `Clc1ccc(OCc2nnc(SCCN3CCCCC3)n2Cc2ccco2)cc1`, the results for the viability in assay [1], in assay [2] (setting [7]) and in assay [2] (setting [8]) were 90% (inactive), 43.3% and 38.6%, respectively. Besides, the differential viability (reversal) in assay [2] (H69AR cells + 2 uM doxorubicin) was -4.72% (inactive). Besides, the values for the inhibition in assay [3] and in assay [4] were -7.33% (inactive) and -1.82% (inactive), respectively.

As for `CNCCCC12CCC(c3ccccc31)c1ccccc12`, the viability in assay [5] is 77.4% (inactive); in assay [6], 70.1% (inactive); in assay [2] (setting [7]), 63.8%; in assay [2] (setting [8]) it was 70.1%. In assay [2] (H69AR cells + 2 uM doxorubicin), the differential viability (reversal) is 6.27% (inactive).

`Nc1c(C(=O)NCCN2CCOCC2)c2nc3ccccc3nc2n1-c1ccc2c(c1)OCO2`: the viability in assay [5] was 51.9% (inactive); in assay [6], 18.1% (active); in assay [2] (setting [7]), 26.8%; in assay [2] (setting [8]), 18.1%. In addition, the differential viability (reversal) in assay [2] (H69AR cells + 2 uM doxorubicin) was -8.75% (inactive). Moreover, the inhibition is -6.27% (inactive) in assay [3] and 6.19% (inactive) in assay [4].

Turning to `CCC(=O)Oc1ccc(/C(CC)=C(\CC)c2ccc(OC(=O)CC)cc2)cc1`, the viability in assay [1] was 131% (inactive); in assay [2] (setting [7]), 49.2%; in assay [2] (setting [8]), 8.75%. In assay [2] (H69AR cells + 2 uM doxorubicin), the differential viability (reversal) is -40.5% (inactive). For the same compound, the inhibition in assay [3] was -0.39% (inactive); in assay [4], -4.67% (inactive).

Regarding `COc1ccc(Cl)cc1N1CCN(CCNC(=O)Nc2ccccc2C)CC1`, the viability is 85% (inactive) in assay [1], 71.4% in assay [2] (setting [7]) and 48.7% in assay [2] (setting [8]). Further, the differential viability (reversal) in assay [2] (H69AR cells + 2 uM doxorubicin) was -22.7% (inactive). Further, the inhibition in assay [3] is -4.93% (inactive); in assay [4], 4.91% (inactive).

In the case of `CCOC(=O)CN(C)Cc1c[nH]c2ccccc12`, the viability in assay [5] is 80.4% (inactive); in assay [6] it was 87.1% (inactive); in assay [2] (setting [7]) it was 98.7%; in assay [2] (setting [8]), 87.1%. The differential viability (reversal) in assay [2] (H69AR cells + 2 uM doxorubicin) is -11.6% (inactive). Also, the figures for the inhibition in assay [3] and in assay [4] were -4.47% (inactive) and 7.14% (inactive), respectively.

As for `CC(=O)C(Sc1ncnc2c1nnn2-c1ccc(F)cc1)C(=O)N(C)C` (stereo unspecified), the values for the viability in assay [1], in assay [2] (setting [7]) and in assay [2] (setting [8]) were 136% (inactive), 61% and 48.7%, respectively. In assay [2] (H69AR cells + 2 uM doxorubicin), the differential viability (reversal) was -12.3% (inactive). The results for the inhibition in assay [3] and in assay [4] were -3.12% (inactive) and 4.1% (inactive), respectively.

On to `O=C(NC1CC1)c1cccc(Nc2ccc(-c3ccc4c(c3)OCCO4)nn2)c1`, for which the viability in assay [1] is 76% (inactive); in assay [2] (setting [7]) it was 61.2%; in assay [2] (setting [8]) it was 49.1%. Moreover, the differential viability (reversal) in assay [2] (H69AR cells + 2 uM doxorubicin) is -12% (inactive). Besides, the inhibition in assay [3] was -0.81% (inactive); in assay [4] it was -5.82% (inactive).

Regarding `COc1ccc(N2CCN(c3oc(COc4ccccc4)nc3C#N)CC2)cc1`, the viability in assay [5] is 84.1% (inactive); in assay [6], 101% (inactive); in assay [2] (setting [7]), 103%; in assay [2] (setting [8]), 101%. The differential viability (reversal) in assay [2] (H69AR cells + 2 uM doxorubicin) was -2.02% (inactive). Besides, the inhibition in assay [3] is -5.19% (inactive); in assay [4] it was 0.95% (inactive).

As for `CC(C)Cn1c2c(c(O)c(C(=O)Nc3ncccc3O)c1=O)CCCC2`, the results for the viability in assay [1], in assay [2] (setting [7]) and in assay [2] (setting [8]) were 91% (inactive), 63.1% and 52.4%, respectively. Also, in assay [2] (H69AR cells + 2 uM doxorubicin), the differential viability (reversal) is -10.7% (inactive). In addition, the inhibition in assay [3] is -2% (inactive); in assay [4], -2.91% (inactive).

For the compound `CCN(C(=O)c1c(-c2ccccc2)noc1C)c1ccccc1`, the viability was 100% (inactive) in assay [5], 93.8% (inactive) in assay [6], 84.3% in assay [2] (setting [7]) and 93.8% in assay [2] (setting [8]). In addition, the differential viability (reversal) in assay [2] (H69AR cells + 2 uM doxorubicin) was 9.52% (inactive). Also, the inhibition in assay [3] is -1.18% (inactive); in assay [4], 14.9% (inactive).

In the case of `C=C(CC)C(=O)c1ccc(OCC(=O)O)c(Cl)c1Cl`, the viability in assay [1] was 86% (inactive); in assay [2] (setting [7]) it was 48.5%; in assay [2] (setting [8]), 49.4%. Moreover, in assay [2] (H69AR cells + 2 uM doxorubicin), the differential viability (reversal) was 0.86% (inactive). The inhibition in assay [3] was -2.47% (inactive); in assay [4], -0.5% (inactive).

With `Cc1cc(-n2c(C)cc(C(=O)CSc3nnnn3-c3ccc(Cl)cc3)c2C)no1`, the viability in assay [1] was 81.5% (inactive); in assay [2] (setting [7]), 44.3%; in assay [2] (setting [8]) it was 49.2%. Further, in assay [2] (H69AR cells + 2 uM doxorubicin), the differential viability (reversal) is 4.86% (inactive). The inhibition in assay [3] was -3.73% (inactive); in assay [4] it was -5.56% (inactive).

In the case of `COc1ccc2c(c1)CCc1c(C(=O)N3CC4(C)CC3CC(C)(C)C4)noc1-2` (stereo unspecified), the viability in assay [5] was 52.3% (inactive); in assay [6], 75.1% (inactive); in assay [2] (setting [7]) it was 74.3%; in assay [2] (setting [8]) it was 75.1%. Besides, the differential viability (reversal) in assay [2] (H69AR cells + 2 uM doxorubicin) is 0.855% (inactive). In addition, the inhibition in assay [3] is -2.34% (inactive); in assay [4] it was -3.02% (inactive).

On to `CCOc1ccc(N(C)S(=O)(=O)c2ccc3[nH]cc(C(=O)NCC4CCCO4)c(=O)c3c2)cc1` (stereo unspecified), for which the viability in assay [5] is 73.7% (inactive); in assay [6] it was 87.9% (inactive); in assay [2] (setting [7]) it was 82.9%; in assay [2] (setting [8]), 87.9%. For the same compound, in assay [2] (H69AR cells + 2 uM doxorubicin), the differential viability (reversal) is 5.04% (inactive). In addition, the figures for the inhibition in assay [3] and in assay [4] were -2.86% (inactive) and -3.17% (inactive), respectively.

For the compound `CCCOc1ccc(C2C(C(=O)c3ccc(C)o3)=C(O)C(=O)N2Cc2cccnc2)cc1` (stereo unspecified), the viability in assay [5] is 110% (inactive); in assay [6], 97.8% (inactive); in assay [2] (setting [7]), 94%; in assay [2] (setting [8]), 97.8%. In addition, the differential viability (reversal) in assay [2] (H69AR cells + 2 uM doxorubicin) was 3.76% (inactive). The inhibition was -5.79% (inactive) in assay [3] and 1.75% (inactive) in assay [4].

Take `Nn1cnnc1SCC(=O)Nc1ccc2c(c1)OCCO2`: the viability was 97.5% (inactive) in assay [5], 97.1% (inactive) in assay [6], 98.2% in assay [2] (setting [7]) and 97.1% in assay [2] (setting [8]). In addition, in assay [2] (H69AR cells + 2 uM doxorubicin), the differential viability (reversal) is -1.08% (inactive). The results for the inhibition in assay [3] and in assay [4] were -4.4% (inactive) and 8.41% (inactive), respectively.

`O=C(O)c1cccn2c(=O)c3ccccc3nc12`: the viability is 101% (inactive) in assay [5], 95.8% (inactive) in assay [6], 91.4% in assay [2] (setting [7]) and 95.8% in assay [2] (setting [8]). In assay [2] (H69AR cells + 2 uM doxorubicin), the differential viability (reversal) was 4.45% (inactive). In addition, the inhibition was -2.8% (inactive) in assay [3] and -2.22% (inactive) in assay [4].

In the case of `CN(CCCC(=O)Nc1ccncc1)S(=O)(=O)c1ccc(Cl)cc1`, the viability in assay [5] is 56.2% (inactive); in assay [6], 89% (inactive); in assay [2] (setting [7]), 104%; in assay [2] (setting [8]), 89%. In addition, the differential viability (reversal) in assay [2] (H69AR cells + 2 uM doxorubicin) was -14.6% (inactive). The inhibition is 0.65% (inactive) in assay [3] and -5.87% (inactive) in assay [4].
